From PubChem BioAssay AID651605 (National Center for Advancing Translational Sciences (NCATS), 2012)
“And” between values parts separate entries of the source, which are not always exact repeats. Identical values can stand only once. Results filed as inconclusive are left out. Values without a mark were called inactive. The source made the active and inactive calls. Calls follow the shape of the dose curve; as a rule, active = well fitted inhibition curve with a large enough effect; inconclusive = small, poorly fitted or top-dose-only effect; inactive = flat fitted curve, though single readings scatter.

Each compound was assayed against Ubiquitin carboxyl-terminal hydrolase 1 (Homo sapiens) (UniProt O94782) (assay: Inhibitors of USP1/UAF1: SAR in Primary Assay). Conditions: Recombinant USP1/UAF1, Ub-Rhodamine cleavage fluorescence; series mostly up to 57.1 µM; activity change, negative = inhibition: at the top concentration.
Ubiquitin carboxyl-terminal hydrolase 1 (Homo sapiens), sequence (O94782 whole entry, looked up): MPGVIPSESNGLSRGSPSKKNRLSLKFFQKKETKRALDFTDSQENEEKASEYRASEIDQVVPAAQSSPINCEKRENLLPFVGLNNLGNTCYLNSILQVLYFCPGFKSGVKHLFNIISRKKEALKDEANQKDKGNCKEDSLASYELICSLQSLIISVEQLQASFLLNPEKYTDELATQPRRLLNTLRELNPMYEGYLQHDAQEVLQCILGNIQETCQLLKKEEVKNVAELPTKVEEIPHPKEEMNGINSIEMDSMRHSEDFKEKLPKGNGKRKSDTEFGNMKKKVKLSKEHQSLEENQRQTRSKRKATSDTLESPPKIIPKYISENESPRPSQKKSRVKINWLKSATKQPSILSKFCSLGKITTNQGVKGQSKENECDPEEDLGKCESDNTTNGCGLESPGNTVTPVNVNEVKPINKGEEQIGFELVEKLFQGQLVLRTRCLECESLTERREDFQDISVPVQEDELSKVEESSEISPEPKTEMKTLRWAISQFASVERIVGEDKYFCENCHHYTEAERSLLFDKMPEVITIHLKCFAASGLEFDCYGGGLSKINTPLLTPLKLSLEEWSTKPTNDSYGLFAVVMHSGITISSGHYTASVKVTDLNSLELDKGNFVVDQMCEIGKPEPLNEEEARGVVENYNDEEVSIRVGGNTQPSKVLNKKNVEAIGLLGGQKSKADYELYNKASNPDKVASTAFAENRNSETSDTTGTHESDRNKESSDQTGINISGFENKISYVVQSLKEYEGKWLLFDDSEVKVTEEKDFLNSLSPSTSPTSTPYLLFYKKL
Source text: Deubiquitinating enzymes (DUBs) are a class of enzymes that can cleave isopeptide bond formed between the C-terminal carboxylate of ubiquitin and a lysine side-chain amino group on the target protein. Among them, ubiquitin specific proteases (USPs) constitute the largest DUB family. Human USPs are emerging as promising targets for pharmacological intervention because of their connection to a number of human diseases, including prostate, colon and breast cancer (1, 2), pediatric acute lymphoblastic leukemia (3), and familial cylindromatosis (4). The advantage of inhibiting USPs lies in the potential specificity of therapeutic intervention that can lead to better efficacy and reduce nonspecific side effects. In a collaboration between the University of Delaware and the NIH Chemical Genomics Center, a high-throughput screen assay was developed to screen for USP1/UAF1 inhibitors (5). This assay was used to test the analogs that were synthesized based on SAR around the original hit. NIH Chemical Genomics Center [NCGC] NIH Molecular Libraries Probe Centers Network [MLPCN] MLPCN Grant: DA030552-01 Assay Submitter (PI): Zhihao Zhuang, University of Delaware 1. Priolo, C., et al. (2006) The isopeptidase USP2a protects human prostate cancer from apoptosis. Cancer Res 66, 8625-8632 2. Popov, N., et al. (2007) The ubiquitin-specific protease USP28 is required for MYC stability. Nat Cell Biol 9, 765-774 3. De Pitta, C., et al. (2005) A leukemia-enriched cDNA microarray platform identifies new transcripts with relevance to the biology of pediatric acute lymphoblastic leukemia. Haematologica 90, 890-898 4. Kovalenko, A., et al. (2003) The tumour suppressor CYLD negatively regulates NF-kappaB signalling by deubiquitination. Nature 424, 801-805 5. Chen, J., et al. (2011) Selective and cell-active inhibitors of the USP1/ UAF1 deubiquitinase complex reverse cisplatin resistance in non-small cell lung cancer cells. Chem Bio 18(11):1390-400.
3 microliters of reagents (buffer in columns 3 and 4 as negative control and 1nM USP1/UAF1 complex in columns 1, 2, and 5-48) are dispensed into Greiner black solid bottom 1536-well assay plates. Compounds are then transferred via Kalypsys pin tool equipped with 1536-pin array (10nl slotted pins, V&P Scientific, San Diego, CA). Following an incubation step of 15 min at room temperature, 1ul of Ub-Rho substrate (150nM final concentration) is added to initiate the reaction. The plates are immediately centrifuged at 1000 rpm for 15 seconds, and subsequently transferred to a ViewLux high-throughput CCD imager (PerkinElmer) wherein kinetic measurements of fluorescence are acquired using 480 nm excitation/540 nm emission filter set (6 reads every 60 seconds, see Table 1). All reagents are diluted in an assay buffer consisting of 50mM HEPES (pH 7.8), 0.5mM EDTA, 0.1 mg/ml BSA, 1mM TCEP, and 0.01% Tween-20.

SMILES | Potency | activity change, negative = inhibition
Cc1cnc(-c2ccccc2C(C)C)nc1NCc1ccc(C(N)=O)cc1 | 4290 nM (active) | –
CC(C)c1ccccc1-c1ncc(F)c(NC2(c3ccc(-c4cccnc4)cc3)CC2)n1 | 38.3 nM (active) and 34.1 nM (active) | –
Nc1nc(NCc2ccc(-c3cccnc3)cc2)c2ccccc2n1 | – | -16.9%
Fc1cnc(-c2ccccc2C(F)F)nc1NCC1CCN(c2cnccn2)CC1 | 2410 nM (active) | –
O=[N+]([O-])c1ccccc1-c1nc(NCc2ccc(-c3cccnc3)cc2)c2ccccc2n1 | 4290 nM (active) | –
Cc1ccc(-c2ccc(CNc3nc(-c4ccccc4C(C)C)ncc3F)cc2)cn1 | 76.4 nM (active) | –
CC(C)c1ccccc1-c1nc2c(c(NCc3ccc(-c4cccnc4)cc3)n1)CNC2 | 1520 nM (active) | –
Fc1cnc(-c2ccccc2C(F)F)nc1NCC1CCN(c2cnccn2)C1 (stereo not given) | 21500 nM (active) | –
Cc1cnc(-c2ccccc2C(C)C)nc1N(C)Cc1ccc(-c2cccnc2)cc1 | 681 nM (active) | –
Cc1cnc(-c2ccccc2C(C)C)nc1NCc1ccc(-c2ccc(F)nc2)cc1 | 60.7 nM (active) | –
Cc1ccc(-c2ccc(CNc3nc(-c4ccccc4C(C)C)nc4ccccc34)cc2)cn1 | 136 nM (active) | –
Cc1cnc(-c2ccccc2C(C)C)nc1NCc1ccc(-c2cn[nH]n2)cc1 | 242 nM (active) | –
Clc1ccccc1-c1nc(NCc2ccc(-c3cccnc3)cc2)c2ccccc2n1 | 857 nM (active) | –
Fc1cc(Cl)cc(-c2ccc(CNc3nc(-c4ccccc4C(F)(F)F)nc4ccccc34)cc2)c1 | 2410 nM (active) | –
Cc1ccc(-c2ccc(CN(C)c3nc(-c4ccccc4C(C)C)ncc3C)cc2)cn1 | 541 nM (active) | –
CC(C)c1ccccc1-c1ncc(F)c(NCc2ccc(-c3cccnc3)cc2)n1 | 60.7 nM (active) | –
CSc1cnc(-c2ccccc2C(C)C)nc1NCc1ccc(-c2cccnc2)cc1 | 85.7 nM (active) | –
Cc1nc(-c2ccccc2C(C)C)nc(NCc2ccc(-c3cccnc3)cc2)c1C | 136 nM (active) | –
Cc1ccc(-c2ccc(CNc3nc(-c4ccccc4C(C)C)nc4ccsc34)cc2)cn1 | 96.1 nM (active) | –
FC(F)c1ccccc1-c1nc(NCc2ccc(-c3cccnc3)cc2)c2ccccc2n1 | 1360 nM (active) | –

SMILES | Potency | activity change, negative = inhibition
FC(F)(F)c1ccccc1-c1nc2c(c(NCc3ccc(-c4cccnc4)cc3)n1)CCC2 | 681 nM (active) | –
FC(F)(F)c1ccccc1-c1nc(NCc2ccc(-c3cccnc3)cc2)c2ccccc2n1 | 607 nM (active) | –
Brc1ccccc1-c1nc(NCc2ccc(-c3cccnc3)cc2)c2ccccc2n1 | 961 nM (active) | –
N#Cc1c(-c2ccccc2C(F)(F)F)nc2ccccc2c1NCc1ccc(-c2cccnc2)cc1 | 9610 nM (active) | –
N#Cc1ccc(-c2nc(NCc3ccc(-c4ccnc(C(F)(F)F)c4)cc3)c3ccccc3n2)cc1 | – | -19.2%
Cc1cnc(-c2ccccc2CO)nc1NCC1CCN(c2cccnc2)CC1 | 7640 nM (active) | –
Cc1cnc(-c2ccccc2C(C)C)nc1NCc1ccc(-c2nn[nH]n2)cc1 | 3830 nM (active) | –
Cc1cnc(-c2ccccc2C(C)C)nc1NCC1CN(c2cccnc2)C1 | 6810 nM (active) | –
Cc1cnc(-c2ccccc2C(C)C)nc1NCc1ccc(-c2ccnc(C(F)(F)F)c2)cc1 | 383 nM (active) | –
Cc1cnc(-c2ccccc2C(C)O)nc1NCC1CCN(c2cccnc2)CC1 (stereo not given) | 2410 nM (active) | –
CC(C)(Sc1ccc(CCN(CCCCC2CCCCC2)C(=O)NC2CCCCC2)cc1)C(=O)O | 24100 nM (active) | –
Cc1ccc(N2CCC(CNc3nc(-c4ccccc4C(C)C)ncc3F)CC2)cn1 | 96.1 nM (active) | –
CSc1ccccc1-c1ncc(C)c(NCc2ccc(-c3cccnc3)cc2)n1 | 541 nM (active) | –
Cc1cnc(-c2ccccc2C(C)C)nc1NCc1cccnc1 | 2150 nM (active) | –
CC(C)c1ccccc1-c1nc(NCc2ccc(-c3cccnc3)cc2)c2ccccc2n1 | 152 nM (active) | –
Cc1cnc(-c2ccccc2C(F)F)nc1NCc1ccc(-c2cccnc2)cc1 | 341 nM (active) | –
CC(C)c1ccccc1-c1nccc(NCc2ccc(-c3ccnc(C(F)(F)F)c3)cc2)n1 | 764 nM (active) | –
Cc1nc(NCc2ccc(-c3cccnc3)cc2)c2ccccc2n1 | – | -15.4%
CC(C)c1ccccc1-c1nccc(NCc2ccc(-c3cccnc3)cc2)n1 | 121 nM (active) | –
c1ccc(-c2nc(NCc3ccc(-c4cccnc4)cc3)c3ccccc3n2)cc1 | 13600 nM (active) | –
